Compound activity as filed in PubChem.
Compounds with a hit are over-represented: about 0.53% of the library has one in this group of screens.
Vif-APOBEC3G blk: blocks the Vif interaction with human APOBEC3G. Potency, µM (series often up to 46.1 µM), actives largely listed as inhibitors. actives 0.076% (n = 410,000). Q9HC16. AID 602310. HeLa A3G-eYFP + Vif (tagged APOBEC3G with the HIV-1 protein that degrades it), YFP fluorescence, overnight; further: nearly all actives have a fitted effect of over 60% in size
Target sequence (Q9HC16 whole entry, looked up): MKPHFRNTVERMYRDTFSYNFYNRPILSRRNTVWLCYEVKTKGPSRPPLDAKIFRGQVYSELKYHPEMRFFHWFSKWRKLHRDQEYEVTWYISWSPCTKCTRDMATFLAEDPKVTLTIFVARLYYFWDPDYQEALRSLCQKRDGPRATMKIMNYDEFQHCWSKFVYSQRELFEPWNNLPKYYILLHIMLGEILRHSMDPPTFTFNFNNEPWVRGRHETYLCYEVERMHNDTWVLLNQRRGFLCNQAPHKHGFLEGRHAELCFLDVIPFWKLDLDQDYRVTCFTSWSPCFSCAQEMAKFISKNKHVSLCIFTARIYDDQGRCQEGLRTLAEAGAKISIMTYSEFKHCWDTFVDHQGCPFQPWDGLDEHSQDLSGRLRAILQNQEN
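HeLa cells stably expressing Vif and C-terminally eYFP-tagged A3G, seeded overnight at 37 deg C, then exposed to compound by pintool overnight at 37 deg C. Rise in yellow fluorescence (Ex 488/Em 500-530, Acumen) marks blocked Vif-driven A3G degradation.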
Vif-A3F inh: inhibitors of Vif-A3F interaction. AID 602313. Potency, µM (titrated, usually from 46.1 µM). actives 0.2% (n = 390,000). HeLa A3F-eYFP + Vif (tagged APOBEC3F with the HIV-1 protein that degrades it), YFP fluorescence increase; further: nearly all actives have a fitted effect of over 65% in size
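Fluorescence increase (Ex 488/Em 500-530) after overnight compound treatment at 37 deg C flags inhibition of Vif-driven A3F-eYFP loss in stable HeLa A3F-eYFP/Vif cells seeded overnight beforehand.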
IL-2 act: IL-2 activation | IL-2 activation reporter assay, cell-based qHTS; stimulated with anti-CD3/CD4/CD28 beads; in transgenic mouse T cells | activation, % (series mostly up to about 46 µM) | actives 0.065% (n = 360,000) | AID 652025; in the data active means activation above about 50%; inconclusive means mostly about 30% to 49%
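Screening format: compound pinned onto unstimulated transgenic mouse T cells, 60 min incubation, then anti-CD3/anti-CD4/anti-CD28 bead stimulation for 18 hours at 37 degrees C, followed by EGFP and DsRed detection.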
PKM2 activator: activators of human pyruvate kinase M2 | purified PKM2, Kinase-Glo ATP luminescence, activation; response scale: 0% is enzyme alone, no compound | Potency, µM (titrated, usually from 57.5 µM), actives largely listed as activators | P14618 | AID 1631 | actives 0.34% (n = 260,000); further: nearly all actives have a fitted effect of over 55% in size
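Kinase-Glo luminescence reports ATP generated from ADP (0.1 mM) and PEP (0.5 mM) by purified hPK-M2 after 1 h at room temperature, pH 7.2 imidazole buffer; intermediate enzyme activity allows detecting inhibitors and activators.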
A number is an active result; . = inactive; ? = inconclusive; / = no result shown; [ ] = another dose, or the depositor's remark. Unless noted, the call rests on the fitted dose curve; in most records, active means well fitted curve in the direction sought with a large enough effect; inconclusive means small, poorly fitted or top-dose-only effect, or another doubt; inactive means no such curve, though single readings can be large; an effect the other way counts as inactive or inconclusive.

SMILES | Vif-APOBEC3G blk | Vif-A3F inh | IL-2 act | PKM2 activator
COc1ccc(N2C(=O)/C(=C/c3cccs3)C(=O)NC2=S)cc1 | . | . | . | 14.1µM
CC(C)n1c(O)c(C2c3cc(Cl)ccc3Oc3[nH]c(=O)n(C(C)C)c(=O)c32)c(=O)[nH]c1=O (stereo unspecified) | . | . | . | 14.1µM
Cc1c(N=Cc2c(O)n(C3CCCCC3)c(=O)[nH]c2=O)c(=O)n(-c2ccccc2)n1C | . | . | 62.0 | .
CCOC(=O)C/C(C)=N/NC(=O)COc1ccccc1C | ? | . | . | .
CCOc1ccc(N2C(=O)NC(=O)/C(=C\c3ccc(N4CCOCC4)cc3C)C2=O)cc1 | . | . | . | .
CC(Cc1ccccc1)NC(N)=O (stereo unspecified) | . | . | . | .
COCCCNC(=O)c1c(NC(=O)c2ccccc2)n(Cc2ccccc2)c2nc3ccccc3nc12 | . | . | 67.9 | /
COc1ccc(N2C(=O)/C(=C/c3ccc(N(C)C)o3)C(=O)NC2=S)cc1 | . | ? | . | /
COc1ccc(-n2c(/C=C/c3ccc(O)c(OC)c3)nc3ccccc3c2=O)cc1 | . | 20µM | . | .[11.5 µM]
CCCc1cc2c(n1CCO)C(C)C1CN(C(=O)c3ccccc3)C(C)(C(=O)OC)C21 (stereo unspecified) | / | / | / | .
O=C1/C(=C/c2ccc3c(c2)OCO3)SC(=S)N1CCC(=O)N(CCO)c1ccccc1 | . | 22.4µM | . | /
O=C1NC(=O)N(c2ccccc2)C(=O)/C1=C/c1ccc(Sc2ccccc2)o1 | ? | . | 96.5 | 28.2µM
CC(=O)Nc1ccc(Cc2nc3ccccc3[nH]2)cc1 | . | ? | . | .
C#CCN1C(=O)S/C(=C\c2ccc(N3CCOCC3)cc2C)C1=O | . | ? | 202.7 | .
Cc1c(S(=O)(=O)Nc2cccc(Cl)c2)c(=O)n(C)c(=O)n1C | . | . | . | ?
COc1ccc(NC(=O)Cn2c(=O)c3cccn3c3ccccc32)cc1Cl | . | ? | / | /
CCOc1ccc(N(C(C)C(=O)Nc2cc(Cl)ccc2OC)S(C)(=O)=O)cc1 (stereo unspecified) | ? | . | / | /
CC(=O)C1=NOC(CNc2ncc(C(F)(F)F)cc2Cl)C1 (stereo unspecified) | . | ? | . | .
Nc1ccc2c3c(cccc13)CC2 | ? | ? | 83.3 | .
COc1ccc(N2C(=O)/C(=C/C=C/c3ccccc3[N+](=O)[O-])C(=O)NC2=S)cc1 | . | ? | . | 20µM
O=c1[nH]c(O)c(C=NCCc2ccccc2)c(=O)[nH]1 | . | . | . | .
Cn1cccc1/C=C1\C(=O)NC(=O)N(Cc2ccccc2Cl)C1=O | . | 11.2µM | . | .
Cc1cc(/C=C/c2cccc3sc(C)[n+](CCCCI)c23)ccc1N(CCCl)CCCl | . | / | / | /
CCCCn1c(N)c(N(CC(C)C)C(=O)c2cc(Br)c(Br)s2)c(=O)[nH]c1=O | . | 25.1µM | . | /
Cc1cc(/C=C2\C(=O)NC(=O)N(c3cccc(Br)c3)C2=O)c(C)n1C | . | ? | 67.7 | .
SMILES | Vif-APOBEC3G blk | Vif-A3F inh | IL-2 act | PKM2 activator
CCN1C(=O)/C(=C/c2ccc(N(CC)CC)cc2OC)C(=O)NC1=S | . | 7.94µM | . | .
CCN(CC)c1ccc(/C=C/[N+](=O)[O-])cc1 | ? | 25.1µM | . | .
O=C1NC(=O)N(c2ccccc2F)C(=O)/C1=C/c1ccc(Sc2nc3ccccc3[nH]2)o1 | . | 22.4µM | . | .
NCC(=O)c1ccc(Cl)c(Cl)c1 | . | / | / | /
O=C1NC(=O)N(c2ccccc2)C(=O)/C1=C\c1ccc2c3c(cccc13)CC2 | / | / | / | .
Cc1cccc(CN2CCCC(C(=O)c3cccc(OC(C)C)c3)C2)n1 (stereo unspecified) | . | 22.4µM | . | .
CCN(CC)c1ccc(/C=C2\C(=O)NC(=S)N(c3ccc(OC)cc3OC)C2=O)o1 | . | 11.2µM | . | /
O=C1NC(=O)N(c2cccc(Cl)c2)C(=O)/C1=C\c1ccc(Sc2nc3ccccc3[nH]2)o1 | . | ? | . | .
O=c1c2ccccc2nc(/C=C/c2ccccc2O)n1-c1ccc(Br)cc1 | . | 10µM | / | /
O=c1[nH]c(O)c(/C=C2\C=Nc3ccc(OCc4ccccc4)cc32)c(=O)[nH]1 | . | 12.6µM | 192.6 | .
CC(Cc1ccccc1)NC(=O)/C=C/c1ccc(Cl)cc1 (stereo unspecified) | . | . | 87.1 | .
